The whole screen tested about 5,500 compounds, of which about 2,000 (36%) were called active. Not shown: some 18% with an inconclusive outcome. No stated cut-off is given here; in the data, active means normalized growth mostly below about 0.91 (no sharp cut-off); inconclusive means no clear call, values can overlap the other calls; inactive means mostly above about 0.92. The list shows a part of the results.
Experiment: chemical genetic growth profiling, strain panel (AID 1159580);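 further: tested at 20 µM; growth read once vehicle control cultures reached saturation at 30 °C; 1 = growth at the plate median or of vehicle wells; lower values mean less growth of the strain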
Details: growth OD

Measured: normalized growth

CN1CCC[C@@H]1CCO[C@](C)(c1ccccc1)c1ccc(Cl)cc1
active: S. cerevisiae deletion strains, locus YLR039C, strain RIC1, hits give low values 1.41 [resistant] | S. cerevisiae deletion strains, locus YLR262C, strain YPT6, hits give low values 1.46 [resistant] | S. cerevisiae deletion strains, locus YLR342W, strain FKS1, hits give low values 0.893 | S. cerevisiae deletion strains, locus YLR418C, strain cdc73, hits give low values 0.682 | S. cerevisiae deletion strains, locus YNL071W, strain lat1, hits give low values 0.888 | S. cerevisiae deletion strains, locus YNL209W, strain ssb2, hits give low values 0.877 | S. cerevisiae deletion strains, locus YNL248C, strain rpa49, hits give low values 0.836 | S. cerevisiae deletion strains, locus YOL006C, strain TOP1, hits give low values 0.417 | S. cerevisiae deletion strains, locus YOR270C, strain vph1, hits give low values 0.616
inactive: S. cerevisiae deletion strains, locus YJR075W, strain HOC1, hits give low values 0.92 | S. cerevisiae deletion strains, locus YKL009W, strain mrt4, hits give low values 0.977 | S. cerevisiae deletion strains, locus YKL068W, hits give low values 0.992 | S. cerevisiae deletion strains, locus YKL085W, strain MDH1 (second series), hits give low values 0.995 | S. cerevisiae deletion strains, locus YKL085W, strain MDH1, hits give low values 0.995 | S. cerevisiae deletion strains, locus YKL160W, strain elf1, hits give low values 0.977 | S. cerevisiae deletion strains, locus YKL190W, strain CNB1, hits give low values 0.977 | S. cerevisiae deletion strains, locus YKR001C, strain vps1, hits give low values 1.02 | S. cerevisiae deletion strains, locus YKR026C, strain gcn3, hits give low values 1.02 | S. cerevisiae deletion strains, locus YKR091W, strain srl3, hits give low values 1 | S. cerevisiae deletion strains, locus YLL001W, strain dnm1, hits give low values 0.946 | S. cerevisiae deletion strains, locus YLL026W, hits give low values 0.988 | S. cerevisiae deletion strains, locus YLL041C, strain sdh2, hits give low values 0.992 | S. cerevisiae deletion strains, locus YLR027C, strain aat2, hits give low values 0.98 | S. cerevisiae deletion strains, locus YLR058C, strain SHM2, hits give low values 0.994 | S. cerevisiae deletion strains, locus YLR102C, strain apc9, hits give low values 0.997 | S. cerevisiae deletion strains, locus YLR113W, strain HOG1, hits give low values 0.969 | S. cerevisiae deletion strains, locus YLR221C, strain rsa3, hits give low values 0.932 | S. cerevisiae deletion strains, locus YLR258W, strain gsy2, hits give low values 0.977 | S. cerevisiae deletion strains, locus YLR262C, strain YPT6 (second series), hits give low values 1.07 | S. cerevisiae deletion strains, locus YLR268W, strain sec22, hits give low values 0.929 | S. cerevisiae deletion strains, locus YLR320W, strain mms22, hits give low values 0.878 | S. cerevisiae deletion strains, locus YLR330W, strain CHS5, hits give low values 1.02 | S. cerevisiae deletion strains, locus YLR342W, strain FKS1 (second series), hits give low values 0.834 | S. cerevisiae deletion strains, locus YLR357W, strain rsc2, hits give low values 1.01 | S. cerevisiae deletion strains, locus YLR370C, strain arc18, hits give low values 0.966 | S. cerevisiae deletion strains, locus YLR371W, strain rom2, hits give low values 0.994 | S. cerevisiae deletion strains, locus YLR384C, strain iki3, hits give low values 1.01 | S. cerevisiae deletion strains, locus YML016C, strain PPZ1, hits give low values 1.02 | S. cerevisiae deletion strains, locus YML032C, strain rad52, hits give low values 0.98 | S. cerevisiae deletion strains, locus YML120C, strain ndi1, hits give low values 1 | S. cerevisiae deletion strains, locus YML124C, strain tub3, hits give low values 0.994 | S. cerevisiae deletion strains, locus YMR058W, strain fet3, hits give low values 0.953 | S. cerevisiae deletion strains, locus YMR078C, strain ctf18, hits give low values 0.993 | S. cerevisiae deletion strains, locus YMR125W, strain sto1, hits give low values 0.96 | S. cerevisiae deletion strains, locus YMR129W, hits give low values 0.99 | S. cerevisiae deletion strains, locus YMR205C, strain PFK2, hits give low values 0.955 | S. cerevisiae deletion strains, locus YMR223W, strain ubp8, hits give low values 0.964 | S. cerevisiae deletion strains, locus YMR231W, strain pep5, hits give low values 1.01 | S. cerevisiae deletion strains, locus YMR263W, strain SAP30, hits give low values 0.976 | S. cerevisiae deletion strains, locus YMR307W, strain GAS1, hits give low values 0.92 | S. cerevisiae deletion strains, locus YNL067W, strain RPL9B, hits give low values 0.971 | S. cerevisiae deletion strains, locus YNL128W, strain TEP1, hits give low values 0.898 | S. cerevisiae deletion strains, locus YNL153C, strain GIM3, hits give low values 1 | S. cerevisiae deletion strains, locus YNL183C, strain NPR1, hits give low values 0.918 | S. cerevisiae deletion strains, locus YNL233W, strain BNI4, hits give low values 0.978 | S. cerevisiae deletion strains, locus YNL250W, strain rad50, hits give low values 0.986 | S. cerevisiae deletion strains, locus YNL271C, strain bni1, hits give low values 0.986 | S. cerevisiae deletion strains, locus YNL298W, strain CLA4, hits give low values 0.988 | S. cerevisiae deletion strains, locus YNL307C, strain MCK1, hits give low values 0.96 | S. cerevisiae deletion strains, locus YNL322C, strain KRE1 (second series), hits give low values 1.02 | S. cerevisiae deletion strains, locus YNL322C, strain KRE1, hits give low values 1.01 | S. cerevisiae deletion strains, locus YNR049C, strain mso1, hits give low values 1.01 | S. cerevisiae deletion strains, locus YNR052C, strain pop2, hits give low values 0.971 | S. cerevisiae deletion strains, locus YOL012C, strain htz1 0.791 | S. cerevisiae deletion strains, locus YOL147C, strain pex11, hits give low values 0.999 | S. cerevisiae deletion strains, locus YOR001W, strain rrp6, hits give low values 0.951 | S. cerevisiae deletion strains, locus YOR061W, strain CKA2, hits give low values 1.01 | S. cerevisiae deletion strains, locus YOR069W, strain VPS5, hits give low values 1 | S. cerevisiae deletion strains, locus YOR070C, strain gyp1, hits give low values 0.974 | S. cerevisiae deletion strains, locus YOR080W, strain dia2, hits give low values 0.994 | S. cerevisiae deletion strains, locus YOR083W, strain WHI5, hits give low values 0.93 | S. cerevisiae deletion strains, locus YOR106W, strain vam3, hits give low values 0.914 | S. cerevisiae deletion strains, locus YOR136W, strain idh2, hits give low values 0.991 | S. cerevisiae deletion strains, locus YOR144C, strain elg1, hits give low values 1 | S. cerevisiae deletion strains, locus YOR184W, strain ser1, hits give low values 0.999 | S. cerevisiae deletion strains, locus YOR231W, strain MKK1, hits give low values 0.991 | S. cerevisiae deletion strains, locus YOR265W, strain rbl2, hits give low values 0.998 | S. cerevisiae deletion strains, locus YOR290C, strain snf2, hits give low values 0.957 | S. cerevisiae deletion strains, locus YOR316C, strain cot1, hits give low values 0.993 | S. cerevisiae deletion strains, locus YPL051W, strain arl3, hits give low values 0.94 | S. cerevisiae deletion strains, locus YPL055C, strain LGE1, hits give low values 0.782 | S. cerevisiae deletion strains, locus YPL078C, strain atp4, hits give low values 0.916 | S. cerevisiae deletion strains, locus YPL106C, strain sse1, hits give low values 1.02 | S. cerevisiae deletion strains, locus YPL240C, strain hsp82, hits give low values 0.992 | S. cerevisiae deletion strains, locus YPL241C, strain CIN2, hits give low values 0.999 | S. cerevisiae deletion strains, locus YPL256C, strain CLN2, hits give low values 0.979 | S. cerevisiae deletion strains, locus YPR119W, strain clb2, hits give low values 0.998 | S. cerevisiae deletion strains, locus YPR141C, strain kar3, hits give low values 0.997 | S. cerevisiae deletion strains, locus YPR163C, strain tif3, hits give low values 0.975 | S. cerevisiae deletion strains, locus YPR167C, strain met16, hits give low values 0.991 | S. cerevisiae deletion strains, strain wtn01, hits give low values 0.959 | S. cerevisiae strains, strain wild type, hits give low values 0.99
